According to PubChem BioAssay:
The source made the active and inactive calls. How the calls were made is not given here.

biological target: L-lactate dehydrogenase (Plasmodium falciparum (isolate CDC / Honduras)) (UniProt Q27743); assay: PfLDH activity inhibition – cell lysate, 3D7 strain, counter-screen for P. falciparum growth inhibition project (AID 2304);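 further: 0% = vehicle and 100% = reference inhibitor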; details: P. falciparum 3D7 crude extract, LDH APAD/NBT absorbance; at 2 µM; stronger effect = higher value
Sequence (Q27743 whole entry, looked up): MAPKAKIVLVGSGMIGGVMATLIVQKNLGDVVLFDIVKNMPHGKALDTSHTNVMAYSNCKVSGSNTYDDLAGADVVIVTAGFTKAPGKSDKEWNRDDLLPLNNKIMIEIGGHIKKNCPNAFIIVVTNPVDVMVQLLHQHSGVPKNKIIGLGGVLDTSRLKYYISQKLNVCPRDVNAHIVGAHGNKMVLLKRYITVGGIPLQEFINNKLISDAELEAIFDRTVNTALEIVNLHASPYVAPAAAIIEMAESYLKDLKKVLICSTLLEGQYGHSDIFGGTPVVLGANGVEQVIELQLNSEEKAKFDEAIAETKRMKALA

Structure (SMILES) | inhibition
N#Cc1ccnc(-c2ccc(CNC3CCN(CC4Cn5c(=O)ccc6ccc(F)c4c65)CC3)cc2)c1 (stereo not drawn) | 2% (inactive)
COc1cc2nc(NCc3ccc(S(N)(=O)=O)cc3)nc(Nc3ccc(Oc4ccccc4)cc3)c2cc1OC | -3% (inactive)
Cc1nc(N)nc(N)c1OCc1cccc2c1ccc1ccccc12 | 1% (inactive)

system: not listed separately; assay: inhibition of 3D7 malaria parasite growth – strain 3D7 (AID 2306);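 further: 0% = DMSO wells and 100% = chloroquine plus artemisinin control wells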; details: P. falciparum 3D7 erythrocytic growth, LDH absorbance, 72 h; at 2 µM; stronger effect = higher value

Structure (SMILES) | growth inhibition
COc1cccc2c1CCN(CCN1CCC(NC(=O)c3ccc(-c4cccc(Cl)c4Cl)cc3)CC1)C2 | 100% (active)
C=CCC1OC(=O)c2cc(OC)cc(OC)c21 (stereo not drawn) | 95% (active)
COCC(=O)Nc1nc2ccccc2[nH]1 | 98% (active)
COc1ccc(NC(=O)C2c3ccccc3C(=O)N(C3CCCC3)C2c2cccs2)cc1 (stereo not drawn) | 93% (active)
CN1C[C@@H](c2ccccc2)c2cc(O)c(CN3CCCCC3)cc2C[C@H]1Cc1ccccc1 | 99% (active)
CO/C(=C\C=C\c1cc2cc(Cl)c(Cl)cc2[nH]1)C(=O)NC1CCN(CCNc2ccccc2)CC1 | 102% (active)
CC(C)(CC1CCCCC1)NC(=O)[C@H](CC1CCCCC1)Nc1ccc(C#N)c2ccccc12 | 98% (active)
CC[C@H](NC(=O)c1ccc(NC(=O)OC(C)(C)C)cc1)C(=O)N[C@@H](CO)C(=O)NCCCCc1ccccc1 | 98% (active)
COc1ccccc1CNC(=O)c1ccc(N2CCN(c3ccncc3)CC2)cn1 | 96% (active)
CCCCCCCCCc1c(C)[nH]c2ccccc2c1=O | 97% (active)
NC(N)=NN=Cc1ccc2c(c1)Cc1ccccc1-2 | 100% (active)
CC(C)(C)c1ccc(C(=O)NC2CCC(CCN3CCc4ccc(S(C)(=O)=O)cc4CC3)CC2)cc1C(F)(F)F (stereo not drawn) | 88% (active)
O=C(Nc1ccc2c(c1)OCO2)c1cc(-c2cccnc2)cnc1NCc1ccc2c(c1)OCO2 | 87% (active)
COc1ccc(Nc2ccnc3cc(-c4ccccn4)ccc23)cc1OC | 91% (active)
CC(C)Cn1c(Sc2ccc(C#N)c([N+](=O)[O-])c2)nnc1-c1cccs1 | 90% (active)
Cc1cc(NC(=O)c2ccco2)ccc1OC1CCN(Cc2ccc(F)cc2)C1 (stereo not drawn) | 96% (active)
Cn1cncc1CNCc1ccc(-c2cccc(-c3nc4ccccc4[nH]3)c2)cc1 | 101% (active)
COc1cc(C(=O)N2CCOC(CCN3CCc4c(c5ccccc5n4C)C3)(c3ccc(Cl)c(Cl)c3)C2)cc(OC)c1OC (stereo not drawn) | 87% (active)

Structure (SMILES) | growth inhibition
CC(C)C[C@H](NC(=O)c1cc2ccccc2s1)C(=O)N[C@H]1CCN(Cc2ccc(I)c(OCCN3CCCC3)c2)C1 | 92% (active)
O=C(Nc1cc(F)cc(F)c1)N1CCOC(CCN2CCC(c3ccccc3)CC2)(c2ccc(Cl)c(Cl)c2)C1 (stereo not drawn) | 91% (active)
COc1ccc(-c2nc3cccnc3n2CC(=O)Nc2cc(Cl)c(Cl)cc2Cl)c(OC)c1 | 100% (active)
CCCCn1c(C(C)Oc2ccc(Cl)cc2Cl)nc2cc(S(N)(=O)=O)ccc21 (stereo not drawn) | 94% (active)
CC(C)N1CCN(c2ccc(OCCCN3CCN(c4cccc(Cl)c4Cl)CC3)c(C(F)(F)F)c2)CC1 | 94% (active)
COc1ccc(OC)c(Cc2cnc3nc(N)[nH]c(=O)c3c2C)c1 | 98% (active)
CCCCCCNC(=O)C1Cc2c([nH]c3ccc(C)cc23)C2(CCN(CCc3ccccc3)CC2)N1 (stereo not drawn) | 85% (active)
COc1cccc(NC(=O)NC2CCN(c3ccnc(Nc4cc(OC)c(OC)c(OC)c4)n3)C2)c1 (stereo not drawn) | 95% (active)
Fc1ccc2nc(-c3ccc(-c4ccc(CNCCc5ccncc5)cc4)s3)[nH]c2c1 | 99% (active)
CC(C)C[C@@H](NC(=O)OC(C)(C)C)C(=O)Nc1ccc(Cc2ccc(NC(=O)[C@@H](CC(C)C)NC(=O)OC(C)(C)C)cc2)cc1 | 96% (active)
COc1ccc(CNCCc2cccs2)cc1-c1ccc(S(=O)(=O)NCCN2CCCC2)s1 | 99% (active)
O=c1c(NCCCN(Cc2ccc(F)cc2)c2ccccn2)c(NCc2cccnc2)c1=O | 101% (active)
CC(C)CNCc1ccc(-c2ccc(CN(CCCN3CCN(C)CC3)C(=O)CCC3CCCC3)cc2)cc1 | 96% (active)
CC(=O)C1=NN(c2ccc(C)cc2)C(c2cccs2)N1c1ccccc1 (stereo not drawn) | 89% (active)
CCn1cc(-c2cc(C(=O)Nc3ccc(OC)cc3C)c3ccccc3n2)c(C)n1 | 97% (active)
O=C(c1ccc(-c2ccc(-c3nc4ccc(C(F)(F)F)cc4[nH]3)s2)cc1)N1CCCCC1CN1CCC(O)C1 (stereo not drawn) | 92% (active)
O=C(NCC1CCN(CCN2CCc3ccc4c(c3C2)OCO4)CC1)c1ccc(-c2ccc(C(F)(F)F)cc2)cc1 | 93% (active)
